Assay outcomes as filed in PubChem.
Most compounds without a hit are left out; they make up all but 1.3% or so of the library.
TRPV1 potentiator – human TRPV1 potentiation; TRPV1-expressing cells, Fluo-8 calcium influx, capsaicin EC20 potentiation; potentiation, % at 8.33 µM; actives 0.02% (n = 320,000); AID 540277; in the data active = potentiation above about 80%; inconclusive = between about 30% and that limit; note: 0% is about no effect
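TRPV1-expressing cells were cultured overnight at 35.5C and loaded with Fluo-8 calcium dye for 40 to 90 min at room temperature. After a 10 s baseline, compound was added and calcium influx was read kinetically for 3 min (ex 480/em 520 nm).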
TRPV1 ag – agonists of human vanilloid receptor 1 (TRPV1); actives 0.19% (n = 320,000); AID 540275; TRPV1-expressing cells, Fluo-8 calcium influx, agonist mode; activation, % at 8.33 µM; Q8NER1; in the data active = activation above about 80%; inconclusive = between about 30% and that limit; note: 0% is about no effect
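Fluo-8 calcium influx in TRPV1-expressing cells, kinetic read (ex 480/em 520 nm). Compound added and read 3 min for agonist activity, followed by capsaicin at EC20 final and 2 min further read for enhancement.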
TRPML1 agonist – agonists of human TRPML1 channel | TRPML1-expressing cells, Ca2+ dye fluorescence, FDSS | activation, % (concentration not given with the values) | Q9GZU1 | actives 0.12% (n = 410,000); in the data active = activation above about 50%; inconclusive = mostly about 30% to 49%; note: 0% is about no effect
Target sequence (Q9GZU1 whole entry, looked up): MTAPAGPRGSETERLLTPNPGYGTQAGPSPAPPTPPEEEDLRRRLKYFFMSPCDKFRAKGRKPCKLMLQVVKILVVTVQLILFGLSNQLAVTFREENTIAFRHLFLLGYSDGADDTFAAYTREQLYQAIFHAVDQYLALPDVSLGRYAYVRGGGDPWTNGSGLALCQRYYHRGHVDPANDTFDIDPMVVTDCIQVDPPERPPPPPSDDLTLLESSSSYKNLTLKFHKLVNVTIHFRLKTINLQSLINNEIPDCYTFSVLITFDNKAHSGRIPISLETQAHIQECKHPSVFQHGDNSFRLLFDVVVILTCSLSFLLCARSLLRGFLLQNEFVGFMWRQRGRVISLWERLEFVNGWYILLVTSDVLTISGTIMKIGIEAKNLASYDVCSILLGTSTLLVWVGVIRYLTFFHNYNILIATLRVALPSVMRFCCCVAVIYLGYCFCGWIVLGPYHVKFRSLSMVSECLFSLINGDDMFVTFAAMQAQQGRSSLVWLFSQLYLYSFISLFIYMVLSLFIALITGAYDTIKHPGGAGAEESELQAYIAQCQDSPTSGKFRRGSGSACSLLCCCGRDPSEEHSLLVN
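Cells: TRPML1-DL, 1X Tet inducer, ~16 h at 37 degrees C/5% CO2. Dye: ABD Ca8 no-wash + quencher, 45-90 min RT. Read: 10 s baseline, compound add, 110 s agonist phase; 54-4 EC80 (4uM final), 110 s antagonist phase.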
KCNH2 3.1 inh – blocks the human KCNH2 3.1 channel isoform; U2OS KCNH2 3.1, thallium flux FluxOr; hits give low values; activity change, % (tested at about 1.8 µM); actives 0.95% (n = 340,000); AID 720553;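 active = maximum activity change below -70%; inconclusive = maximum activity change from -70% to -50%; inactive = maximum activity change above -50%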;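 note: thallium influx rate constant from kinetic fluorescence after stimulation buffer; % is set by controls: 0 for no effect and ±100 for the full control effect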
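U2OS cells transduced with KCNH2 3.1 mutant virus (1.77 x 10^8 /mL, 4 h), plated overnight at 37 C, loaded 45 min with FluxOr dye plus Red40 quencher. Thallium flux rate constant from kinetic reads after stimulation buffer, normalised to controls.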
TRPML1 blocker – human mucolipin-1 channel inhibition; activity change, negative = inhibition, % (concentration not given with the values); AID 624415; actives 0.02% (n = 390,000); TRPML1-inducible cells, Ca2+ dye fluorescence, FDSS; hits give low values; inhibition of EC80 agonist-evoked calcium signal; Q9GZU1; in the data active = activity change below about -50%; inconclusive = between about -30% and that limit;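 note: stimulus is agonist 54-4 at its EC80 concentration; % is set by controls: 0 for no effect and ±100 for the full control effect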
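Tet-induced TRPML1-DL cells loaded with Ca8 no-wash calcium dye were read kinetically on FDSS. Compound addition was followed by EC80 agonist 54-4 (4 uM final); inhibition was read over 110 s.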
KCNH2 WT inh – inhibitors of human wildtype KCNH2 potassium channel; Q12809; U2OS, BacMam KCNH2, thallium flux FluxOr; hits give low values; activity change, % at 1.84 µM; actives 0.37% (n = 340,000);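 active = maximum activity change below -70%; inconclusive = maximum activity change between -70% and -50%; inactive = maximum activity change above -50%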; note: % is set by controls: 0 for no effect and ±100 for the full control effect
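U2OS cells were transduced with wild-type KCNH2 virus (2.03 x 10^8 / mL) for 4 h at room temperature, then cultured overnight at 37 C. Thallium flux was read with FluxOr dye. Rate constants were normalized to DMSO controls.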
* = called active by the depositor; ? = inconclusive; / = no result shown.

SMILES	TRPV1 potentiator	TRPV1 ag	TRPML1 agonist	KCNH2 3.1 inh	TRPML1 blocker	KCNH2 WT inh
COc1ccc(NC(=O)c2cc3sccc3n2Cc2ccc(F)cc2)cc1OC	-21.4	1.0	0.8	-2.3	5.6	-249.1*
CC(C)(C)n1ncc2c(=O)n(Cc3cccc(C(F)(F)F)c3)cnc21	/	/	0.6	/	-0.4	/
Cc1ccc(C)c(NC(=O)N2CCN(C(=O)c3nsc4ccccc34)CC2)c1	/	/	1.4	/	-1.2	/
CCOC(=O)c1ccc(NC(=O)CCc2c(C)nc3c(c(C)nn3-c3ccccc3)c2C)cc1	/	/	1.7	/	24.0	/
O=C(NCC(=O)N(c1cccnc1)C(C(=O)NC1CCCC1)c1ccccc1)c1ccco1 (configuration not stated)	9.1	-0.9	-0.4	-11.4	6.5	8.2
CC(C)(C)S(=O)(=O)c1cnc(-c2ccc(Cl)cc2)nc1N	/	/	74.2*	-18.1	-16.8	2.1
Cc1cccc(-c2nc(SCC(=O)NCC3CCCO3)c3c(=O)n(C)c(=O)n(C)c3n2)c1 (configuration not stated)	/	/	-0.8	/	-10.1	/
COc1ccc2c(c1)[C@H]1[C@H](CO2)[C@H](c2ccccc2)[C@]2(C)C(=O)Nc3cc(Cl)ccc3C(=O)N12	-6.0	-2.4	-0.9	-8.6	0.7	-13.3
O=C(NCc1nnc2c(C(F)(F)F)cc(Cl)cn12)c1ccc2c(c1)OCO2	4.8	-2.2	0.9	11.4	-1.7	-160.0*
Cc1ccc(S(=O)(=O)CNC(=S)c2ccc3ccccc3c2)cc1	-6.2	15.2	0.8	3.9	-15.5	-0.2
COc1cc(N2Cc3ccccc3C2)ccc1C=O	93.7*	-0.7	-0.2	-2.9	0.3	-7.8
O=S(=O)(NCCNCC=Cc1ccc(Br)cc1)c1cccc2cnccc12	/	/	2.5	/	/	/
Cc1ccc(CNC(=O)C2CCC(=O)N(CCc3cccc(F)c3)C2)cc1 (configuration not stated)	-3.7	2.2	-0.4	-84.4*	17.8	-5.0
Cc1cccc2c1-c1sc(C(=O)N(C)c3cccc(Cl)c3)cc1CO2	/	/	1.2	/	-10.5	/
CCc1ccc(N=C2NC(=O)CC(C(=O)Nc3ccc(OC)cc3)S2)cc1 (configuration not stated)	/	/	-0.7	/	-16.4	/
COc1ccc(OCC(O)CN2CCN(c3ccc(Cl)cc3)CC2)cc1 (configuration not stated)	23.6	2.1	2.9	-83.9*	13.3	25.5
O=C1C(=O)N(c2ccccn2)C(c2cccc(F)c2)/C1=C(/O)c1ccccc1 (configuration not stated)	17.2	-4.5	1.5	-101.5*	-16.4	3.4
COCCNC(=O)Cc1ccc(F)cc1	8.5	-1.3	-0.2	-3.1	-4.9	-23.6
COc1cccc(-c2sc3ccccc3c2-c2ccc(OCCN3CCCCC3)cc2)c1	/	/	-0.7	-75.5*	31.3	5.7
ON(Cc1c(F)cccc1Cl)Cc1c(F)cccc1Cl	-7.5	2.1	0.2	-113.9*	-15.1	0.7
COC(=O)c1cccc2c1-c1ccccc1/C2=N\NC(N)=O	7.0	-1.7	0.6	-189.6*	-17.4	-147.4*
Nc1cccc[n+]1C(c1ccnc2ccccc12)[n+]1ccccc1N	/	/	2.2	/	/	/
O=C(CN1C(=O)NC(Cc2c[nH]c3ccccc23)C1=O)Nc1ccccc1Br (configuration not stated)	3.4	0.7	0.4	-8.3	-3.1	28.1
O=C(Nc1ccccc1Cl)c1sc2cccc(Cl)c2c1Cl	/	/	1.1	/	1.4	/
CCc1cc(C=NC2CCCCC2)c(O)s1	-0.3	11.9	0.0	11.4	1.1	-135.3*
SMILES	TRPV1 potentiator	TRPV1 ag	TRPML1 agonist	KCNH2 3.1 inh	TRPML1 blocker	KCNH2 WT inh
CCN(Cc1ccccc1)C(=O)CN1C(=O)NC(CC)(c2ccc(F)cc2)C1=O (configuration not stated)	2.1	-1.8	2.7	-2.9	9.5	-83.0*
CCCCN(C)C(=S)Nc1ccc2nc(N3CCN(CC)CC3)cc(C)c2c1	5.0	-1.4	/	-1.5	/	9.2
CC(C)(C)n1ncc2c(=O)n(Cc3ccc(SC(F)(F)F)cc3)cnc21	/	/	1.6	/	30.7	/
CC(CCc1ccc(O)cc1)NCc1ccc(Br)cc1 (configuration not stated)	1.7	14.2	0.9	-88.0*	2.3	4.0
Cc1ccc(S(=O)(=O)Nc2cc(C(F)(F)F)ccc2N2CCOCC2)cc1C	-16.4	28.0	85.3*	-91.7*	-11.1	-5.5
CCCCCc1cc(=O)oc2c(C(CCN3CCCC(C)C3)c3ccc(OC)cc3)c(OC)cc(OC)c12 (configuration not stated)	-3.3	22.1	0.1	-91.4*	20.0	-114.7*
O=[N+]([O-])c1ccc(/C=C2\C=Cc3ccccc32)cc1	/	/	-0.6	/	/	/
COc1ccc(-c2nc(CNS(=O)(=O)c3ccc(OC)c(OC)c3)cs2)cc1	12.8	-0.6	-0.5	-114.0*	-5.4	3.7
O=c1c2ccccc2n2c(-c3ccc(Cl)cc3)nnc2n1CCc1ccccc1	/	/	0.2	/	3.2	/
Cc1cc(C)c2c(c1)c(C)cc1nnc(SCC(=O)c3ccccc3)n12	/	/	0.3	/	20.2	/
CCOC(=O)CC(NC(=O)CCc1c(C)nc2c(c(C)nn2-c2ccc(C)c(C)c2)c1C)c1ccc(C)cc1 (configuration not stated)	/	/	-0.3	/	-7.5	/
CN(C)c1ccc(C=Cc2ccnc3ccccc23)cc1N	/	/	0.0	/	/	/
O=C(c1ccc(Cl)cc1)N1CCN(C(=O)C2CCCCC2)CC1	10.0	-2.3	-0.3	-1.3	6.0	-8.4
CCc1ccc(CNC(=O)COc2cc(=O)n(CC)c3ccccc23)cc1	/	/	1.9	/	-11.1	/
NC(=O)c1cccn1Cc1cccc(Cl)c1	-2.5	0.4	0.2	-3.0	-0.8	10.9
Cc1cc2c(cc1S(=O)(=O)NCc1ccc(F)cc1)OCCN2C	/	/	-0.7	/	8.7	/
O=C(O)c1sc2cccc(Cl)c2c1Cl	-7.9	82.9*	0.4	-5.9	1.4	3.6
COc1ccc(CNCCC(c2ccc(OC)cc2)c2ccccc2OC)cc1 (configuration not stated)	-1.7	7.1	0.3	-72.3*	-9.8	-32.9
COc1ccc(-c2noc(CCC(=O)NCCCN3CCC(Cc4ccccc4)CC3)n2)cc1	-15.9	4.0	0.5	-103.2*	30.2	?
Cc1ccc(NC(=O)CSc2nnc(-c3ccccc3)n2C)cc1	/	/	-1.2	/	/	/
